# Paper PMC7826789 (International Journal of Molecular Sciences, 2021)
# Columns and labels:
# Details in all cases: Compound Concentration (nM):1000
# ROCK2 = tested on: ROCK2
# ROS1 = tested on: ROS1
# [1] = tested on: RPS6KA4(Kin.Dom.1-N-terminal)
# [2] = tested on: RPS6KA4(Kin.Dom.2-C-terminal)
# [3] = tested on: RPS6KA5(Kin.Dom.1-N-terminal)
# [4] = tested on: RPS6KA5(Kin.Dom.2-C-terminal)
# [5] = tested on: T1, RSK1(Kin.Dom.1-N-terminal)
# T1 construct: gene RPS6KA1
# [6] = tested on: T2, RSK1(Kin.Dom.2-C-terminal)
# T2 construct: gene RPS6KA1
# [7] = tested on: T3, RSK2(Kin.Dom.1-N-terminal)
# T3 construct: gene RPS6KA3
# [8] = tested on: T4, RSK2(Kin.Dom.2-C-terminal)
# T4 construct: gene RPS6KA3
# [9] = tested on: T5, RSK3(Kin.Dom.1-N-terminal)
# T5 construct: gene RPS6KA2
# [10] = tested on: T6, RSK3(Kin.Dom.2-C-terminal)
# T6 construct: gene RPS6KA2
# [11] = tested on: T7, RSK4(Kin.Dom.1-N-terminal)
# T7 construct: gene RPS6KA6
# [12] = tested on: T8, RSK4(Kin.Dom.2-C-terminal)
# T8 construct: gene RPS6KA6
# S6K1 = tested on: T9, S6K1
# T9 construct: gene RPS6KB1
# SBK1 = tested on: SBK1
# SGK2 = tested on: SGK2
# SGK3 = tested on: SGK3
# SGK = tested on: T10, SGK
# T10 construct: gene SGK1
# SIK2 = tested on: SIK2
# 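Also: KINOMEscan scanMAX binding as percent activity remaining versus control; lower means stronger binding.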
Compound,Percent Control (ROCK2) [%],Percent Control (ROS1) [%],Percent Control [1] [%],Percent Control [2] [%],Percent Control [3] [%],Percent Control [4] [%],Percent Control [5] [%],Percent Control [6] [%],Percent Control [7] [%],Percent Control [8] [%],Percent Control [9] [%],Percent Control [10] [%],Percent Control [11] [%],Percent Control [12] [%],Percent Control (S6K1) [%],Percent Control (SBK1) [%],Percent Control (SGK2) [%],Percent Control (SGK3) [%],Percent Control (SGK) [%],Percent Control (SIK2) [%]
NS(=O)(=O)c1ccc(N/N=C2\C(=O)Nc3ccc(Cl)cc32)cc1 [GW280670X],89,79,100,97,100,100,100,100,100,83,100,100,99,100,98,100,100,77,100,100
COc1cc2ncnc(Nc3ccc4c(cnn4Cc4ccccc4)c3)c2cc1OC.Cl [GW282449A],100,89,42,93,84,100,100,100,100,99,100,100,92,100,100,100,100,100,100,68
COc1ccccc1-c1cc(/C=C2\C(=O)Nc3ncc(Br)cc32)cc(Br)c1O [GW442130X],82,95,100,68,76,46,100,58,100,79,100,100,100,100,100,95,85,94,71,100
COc1ccc2[nH]c3c4[nH]c5ccc(OC)cc5c4c4c(c3c2c1)C(=O)NC4=O [GW296115X],73,24,71,25,53,66,49,100,21,95,28,69,5.8,61,21,95,46,8.1,6.8,9.9
Cl.O=C(Nc1ccc(Oc2ccc3[nH]c(NC(=O)c4ccco4)nc3c2)cc1)Nc1cc(C(F)(F)F)ccc1F [GW683134A],57,61,100,82,95,75,100,100,100,100,92,100,100,100,43,100,100,100,100,100
CCn1c(-c2nonc2N)nc2c(C#CC(C)(C)O)nc(OCCNC)cc21.Cl [GSK949675],78,100,100,5.9,91,34,100,100,97,72,99,100,100,100,100,96,100,92,94,90
NS(=O)(=O)c1ccc(N/N=C2\C(=O)Nc3ccc(C(=O)NCc4ccncc4)cc32)cc1 [GW300657X],56,100,87,42,100,19,94,83,79,87,100,80,56,80,78,37,81,12,36,100
CCS(=O)(=O)c1ccc(OC)c(Nc2ncc(-c3cccc(OC)c3)o2)c1 [GW580509X],88,92,100,100,100,100,100,100,100,100,100,100,94,100,100,100,100,91,100,91
CCc1ccc(Oc2nccc(-c3c(-c4ccc(F)cc4)ncn3C3CCNCC3)n2)cc1 [SB-242719],90,61,100,73,98,87,99,77,97,94,92,94,93,79,93,100,100,77,100,66
CC1=C(C(=O)Nc2ccc3[nH]ncc3c2)C(c2ccc3ccccc3c2)CC(=O)N1 (centres unmarked) [GSK270822A],0,81,100,91,100,64,91,99,72,75,84,100,67,95,67,48,69,42,69,86
